BaF3 parental – counter-screen for JAK2V617F inhibitors: parental Ba/F3 viability inhibitors. CellTiter-Glo ATP luminescence. inhibition, % at 5.6 µM. actives 1.1% (n = 220,000). AID 1486;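 active = inhibition above a per-campaign cutoff, the mean inhibition of all tested compounds plus 3 SD, cut at about 27% in these data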
KLF5 inhibitor – suppresses KLF5 promoter-driven expression. DLD-1 KLF5 promoter-luciferase reporter, luminescence. inhibition, % at 5 µM. actives 0.23% (n = 290,000);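 active = inhibition above a per-plate limit of that plate's mean compound inhibition plus 3 SD, cut at about 60% in these data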;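 also: higher means less KLF5 promoter-driven luciferase light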
APP transl inh – APP translation inhibition; SH-SY5Y APP 5'UTR-luciferase reporter, luminescence; inhibition, % at 2 µM; actives 0.82% (n = 190,000);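 active = inhibition above a set limit, derived from the sample mean plus 3 SD, cut at about 45% in these data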
Ba/F3 V617F tox – loss of viability in JAK2V617F-driven Ba/F3 cells; Ba/F3 EpoR-JAK2V617F viability, ATP luminescence; actives 1.1% (n = 220,000); AID 1446; inhibition, % at 5.6 µM;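 active = inhibition above the campaign mean plus 3 SD over all tested compounds, cut at about 24% in these data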;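 also: cytokine-independent growth of Ba/F3 cells driven by EpoR plus mutant JAK2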
aSyn UTR inh – 5' untranslated region of α-synuclein, MLPCN primary screen. inhibition, % (tested at 7.5 µM). alpha-synuclein 5'UTR reporter, inhibitor activity. actives 0.82% (n = 300,000); in the data active = inhibition above about 60%;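 also: H4 neuroglioblastoma cells stably carrying SNCA 5'UTR luciferase fusion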
IEC-6 tox-1 – counter-screen for KLF5 inhibitors: cytotoxicity in IEC-6 cells; IEC-6 cytotoxicity, luminescence viability; inhibition, % at 5 µM; actives 0.78% (n = 290,000); in the data active = inhibition above about 22%
KLF5 inh confirm – KLF5 inhibition, confirmation assay; shares compounds with KLF5 inhibitor; DLD-1 KLF5 promoter firefly luciferase reporter, luminescence; inhibition, % at 4 µM; actives 79% (n = 610); AID 1834;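 active = inhibition above a set limit taken from the earlier primary screen, cut at about 63% in these data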
IEC-6 tox-2 – counter-screen for KLF5 inhibitors: cytotoxicity in rat IEC-6 cells | actives 56% (n = 610) | inhibition, % at 4 µM | IEC-6 rat intestinal cells, viability luminescence | shares compounds with KLF5 inhibitor; in the data active = inhibition above about 23%;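 also: cells exposed to compounds for 48 hours before viability read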
Hits are given with their value; - = inactive; . = no result given. Rows were chosen to be rich in hits. Some 2.2% of all compounds tested hit in one or more screens of this group.

SMILES | BaF3 parental | KLF5 inhibitor | APP transl inh | Ba/F3 V617F tox | aSyn UTR inh | IEC-6 tox-1 | KLF5 inh confirm | IEC-6 tox-2
CC(C(=O)Nc1ccccc1Br)N1c2cccc3cccc(c23)S1(=O)=O (centres undefined) | . | - | . | . | - | - | . | .
O=C(N/N=C/c1cccs1)c1cc(-c2ccncc2)nc2ccccc12 | 72.9 | 75.3 | 94.6 | 68.9 | 61.9 | 71.8 | 82.5 | 59.9
O=C(Nc1ccc(Oc2cccc(C(F)(F)F)c2)nc1)c1ccco1 | - | - | . | - | - | - | . | .
CCn1c2ccccc2c2nnc(SCC(=O)Nc3c(C)n(C)n(-c4ccccc4)c3=O)nc21 | - | - | - | - | - | - | . | .
CN(C)S(=O)(=O)c1ccc(-c2csc(N/N=C/c3ccco3)n2)cc1 | - | - | . | - | - | - | . | .
O=C(CSCC(=O)Nc1ccccc1)N/N=C/c1c(O)ccc2ccccc12 | - | 68 | 66 | - | 76 | - | 79 | -
COc1ccc(Cl)cc1NC(=O)CN(C)CC(=O)Nc1ccccc1N1CCOCC1 | 75.8 | 65.8 | 83.2 | 83.3 | 111.8 | 77.1 | 76.6 | 57.2
Cc1nc2ccccn2c1-c1csc(Nc2cccc(O)c2)n1 | 78 | 74 | 89 | 80 | - | - | 68 | -
CC(C)c1ccc(N(C(=O)c2csnn2)C(C(=O)NC2CCCC2)c2cccnc2)cc1 (centres undefined) | . | - | . | . | - | - | . | .
CN(C)S(=O)(=O)c1ccc(NC(=O)N2CCN(c3cccc(C(F)(F)F)c3)CC2)cc1 | - | - | - | - | - | - | . | .
O=C(N/N=C/c1c(O)ccc2ccccc12)c1ccc(Br)o1 | . | 68 | . | . | 106 | - | 86 | -
Cc1ccc(S(=O)(=O)Nc2cccc3ncccc23)cc1 | - | - | . | - | - | - | . | .
COc1ccc(C=C2C(=O)c3ccccc3C2=O)cc1O | - | - | - | - | - | - | . | .
CN=c1scc(-c2cccs2)n1/N=C/c1ccccc1O | - | 108.1 | 53.1 | - | 103.3 | - | 94.9 | -
COc1ccc(-n2ncc3c(N4CCCCC4)ncnc32)cc1 | - | 65.3 | - | - | 101.2 | - | 88.3 | -
O=C(Nc1cccc(O)c1)c1cc(-c2ccc3c(c2)OCO3)on1 | . | 83 | . | . | 69 | - | 72 | -
Clc1ccccc1/C=C/c1nc(-c2ccccn2)no1 | - | 72.3 | . | - | 104.5 | - | 73.0 | -
CN(Cc1ccco1)C(=O)c1cc2c(s1)-c1ccc(Cl)cc1S(=O)(=O)C2 | . | - | . | . | - | - | . | .
CC(C)(C)c1ccc(-c2noc(CCC(=O)NCC3CCCO3)n2)cc1 (centres undefined) | - | 74 | 60 | - | 104 | - | 67 | -
O=C1CCCCC1Sc1nnc(-c2ccc3c(c2)OCO3)o1 (centres undefined) | - | 66.4 | - | - | - | - | - | -
Cc1ccc(C)c(CSc2nc3[nH]ncc3c(=O)[nH]2)c1 | 76 | 65 | 85 | 83 | - | 63 | 68 | 53
COC(=O)c1cccc(Nc2ncnc3ccc(C)cc23)c1 | - | - | - | - | - | - | . | .
CCc1ccn2cc(-c3ccc4c(c3)OCO4)nc2c1 | - | 66 | . | - | 107 | - | 62 | -
N/C(=N\OC(=O)c1ccccc1)c1ccccn1 | - | - | - | - | - | - | . | .
CSc1nc(N(C)NC(=O)c2ccc(F)cc2)c2ccccc2n1 | 72.6 | 79.2 | 95.0 | 72.1 | 76.7 | 77.9 | 78.0 | 61.2
SMILES | BaF3 parental | KLF5 inhibitor | APP transl inh | Ba/F3 V617F tox | aSyn UTR inh | IEC-6 tox-1 | KLF5 inh confirm | IEC-6 tox-2
O=C(O)c1ccc(N/N=C/c2ccc3nccnc3c2)cc1 | - | 98.0 | . | - | 94.0 | - | 103.2 | -
COc1ccc2ccccc2c1/C=N/NC(=S)Nc1cc(S(=O)(=O)N2CCOCC2)ccc1N1CCOCC1 | - | - | - | - | - | - | . | .
COc1cc(C(=O)N/N=C(\C)c2ccccn2)cc(OC)c1OC | . | 83.5 | . | . | 109.2 | 95.5 | - | 35.0
CCc1nc(C)cn1S(=O)(=O)c1ccc([N+](=O)[O-])cc1 | - | - | - | - | - | - | . | .
CCCC(=O)NC(c1ccco1)c1cc([N+](=O)[O-])c2cccnc2c1O (centres undefined) | - | - | - | - | - | - | . | .
O=C(Nc1cccnc1)c1cccs1 | 87.5 | 72.2 | - | 45.7 | - | - | 69.7 | -
COc1ccc2[nH]c(=O)c(CN(CCO)S(=O)(=O)c3c(C)ccc4nsnc34)cc2c1 | - | - | - | - | - | - | . | .
Cc1cccc(C(=O)NCC(=O)NC2CCC(C)CC2)c1 (centres undefined) | . | . | . | . | - | . | . | .
Cc1ccc(C(=O)c2ccc(O)cc2)cc1C | - | - | - | - | . | - | . | .
Cc1ccc(NC(=O)c2cc3ccccc3oc2=O)cc1S(=O)(=O)N(C)C | - | 76 | 47 | - | 73 | - | 87 | -
CCCN(C(=O)c1ccc(OCC(C)C)cc1)c1c(N)n(Cc2ccccc2)c(=O)[nH]c1=O | . | . | . | . | - | . | . | .
Cc1ccc(NC(=O)n2ncc3c(C)cccc32)cc1F | . | 83 | . | . | - | - | 85 | -
CCN1/C(=C/c2ccc3ccccc3[n+]2CC)C=Cc2ccccc21 | 91.8 | 66.0 | - | 99.3 | - | 47.9 | 103.0 | 57.7
Cc1cc(C)c(S(=O)(=O)N2CCOC2CNC(=O)C(=O)NCCN(C)C)c(C)c1 (centres undefined) | . | - | . | . | - | - | . | .
CCOC(=O)Cc1csc(NC(=O)Nc2cccc(OC)c2)n1 | - | - | . | - | - | - | . | .
CC(=O)c1cccc(NC(=O)c2ccc([N+](=O)[O-])o2)c1 | . | . | . | . | - | . | . | .
CCOC(=O)COc1cccc2c(=O)n(CC(=O)NCc3ccc(F)cc3)ccc12 | 68 | 63 | . | 72 | 75 | - | 80 | 23
Cc1ccc(C(=O)O/N=C(\N)c2ccccn2)c(C)c1 | . | 108 | . | . | 106 | - | 104 | -
CCOC(=O)c1c(C)[nH]c(C)c1C(=O)COC(=O)/C=C/c1ccc(OC(F)F)cc1 | - | - | - | - | - | - | . | .
COC(=O)CCC(=O)Nc1sc(C)c(C)c1C(N)=O | - | - | - | - | - | - | . | .
Cc1cccc(Nc2nc(N3CCCCC3)nc(N3CCCCC3)n2)c1 | - | - | - | - | - | - | . | .
O=C(CCl)Nc1cc(SCC(O)CO)cc([N+](=O)[O-])c1 (centres undefined) | 99 | 84 | - | 99 | 110 | - | 112 | 34
c1ccc2[nH]c(-c3cscn3)nc2c1 | - | - | - | - | - | - | . | .
CCc1ccccc1N(CC(=O)NC(C)C)C(=O)CCC(=O)Nc1nccs1 | . | - | . | . | - | - | . | .
CC(=O)NC12CC3CC(C1)CC(C(=O)N(C)Cc1cccc(Cl)c1Cl)(C3)C2 | . | - | . | . | - | - | . | .
Cc1ccc(C=Nc2ccccc2C(N)=O)s1 | 66.7 | 62.7 | - | 66.1 | - | 80.6 | - | 31.9
CCCNc1c(NS(=O)(=O)c2cccc(C#N)c2)c(=O)oc2ccccc12 | . | - | . | . | - | - | . | .
Cc1nnc(NC(=O)CCn2c(=O)oc3ccccc32)s1 | . | - | . | . | - | - | . | .
C=CCc1cccc(/C=N/NC(=O)c2ccc3nc[nH]c3c2)c1O | . | 63 | . | . | - | - | - | 27
